Source: PubChem BioAssay (EPA / NIEHS)
Active and inactive are the calls of the source. How the source made its calls: active means hit-call score of the fitted dose curve at least 0.9, where 1 is the maximum; inactive means score below 0.9.

Assays:
[1] = read-out: Plasminogen activator inhibitor-1 (PAI1), SERPINE1 (gene 5054); experiment: BSK_MyoF_PAI1: BioMAP Diversity Plus: MyoF Assay for Plasminogen activator inhibitor-1 (PAI1) Biomarker Activity (AID 2284256); settings: primary human lung fibroblasts;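 on outcome: PAI-1 protein level measured by ELISA in fibroblast cultures; PAI-1 read 24 h after compound addition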
How it was run: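 ELISA read-out of PAI-1 from primary human lung fibroblast cultures 24 h after dosing; gain-of-signal fit versus DMSO control.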

[2] = read-out: Interleukin-8 (IL8), CXCL8 (gene 3576); experiment: BSK_MyoF_IL8: BioMAP Diversity Plus: MyoF Assay for Interleukin-8 (IL8) Biomarker Activity (AID 2284261); settings: primary human lung fibroblasts
How it was run: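 ELISA read-out of IL-8 from primary human lung fibroblasts, 24 h post-dose; positive-direction curve fitting relative to DMSO vehicle baseline.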

Decorin, DCN (gene 1634) = experiment: BSK_MyoF_Decorin: BioMAP Diversity Plus: MyoF Assay for Decorin Biomarker Activity (AID 2284265); settings: primary human lung fibroblasts
How it was run: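 Human lung fibroblasts in the MyoF system were exposed to compound for 24 h, after which decorin was quantified by ELISA. Activity was fitted in the positive direction relative to DMSO negative control.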

[3] = BSK_MyoF_SRB: Viability Assessment in the BioMAP Diversity Plus: MyoF Assay (AID 2284267); settings: primary human lung fibroblasts;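 further: total protein by SRB absorbance in parallel cultures as cytotoxicity measure; cells assessed 24 h after compound addition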
How it was run: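 Cytotoxicity read-out: after 10% TCA fixation, parallel human lung fibroblast cultures were stained with 0.1% SRB at 24 h post-dosing and read at 560 nm; DMSO served as baseline.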

[4] = read-out: Matrix Metallopeptidase 1 (MMP1), MMP1 (gene 4312); experiment: BSK_MyoF_MMP1: BioMAP Diversity Plus: MyoF Assay for Matrix Metallopeptidase 1 (MMP1) Biomarker Activity (AID 2284268); settings: primary human lung fibroblasts
How it was run: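 ELISA readout of MMP1 in primary human lung fibroblast cultures, 24 h post-dosing. Gain of signal versus DMSO vehicle control defines activity. Parallel SRB staining (0.1% after 10% TCA fixation, 560 nm) flags overt cytotoxicity.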

[5] = read-out: TIMP metallopeptidase inhibitor 1 (TIMP1), TIMP1 (gene 7076); experiment: BSK_MyoF_TIMP1: BioMAP Diversity Plus: MyoF Assay for TIMP metallopeptidase inhibitor 1 (TIMP1) Biomarker Activity (AID 2284269); settings: primary human lung fibroblasts
How it was run: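 Primary human lung fibroblasts, MyoF multiplex system; chemical exposure 24 h; TIMP-1 by ELISA; positive fitting direction vs DMSO control.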

[6] = read-out: Interferon-inducible T-cell alpha chemoattractant (ITAC), CXCL11 (gene 6373); experiment: BSK_hDFCGF_ITAC: BioMAP Diversity Plus: hDFCGF Assay for Interferon-inducible T-cell alpha chemoattractant (ITAC) Biomarker Activity (AID 2284251); settings: primary human foreskin fibroblasts
How it was run: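 Measured by ELISA, the chemokine level serves as the endpoint in human skin fibroblast primary cultures 24 h after compound addition. Increases relative to DMSO-treated wells define activity.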

[7] = read-out: Plasminogen activator inhibitor-1 (PAI1), SERPINE1 (gene 5054); experiment: BSK_KF3CT_PAI1: BioMAP Diversity Plus: KF3CT Assay for Plasminogen activator inhibitor-1 (PAI1) Biomarker Activity (AID 2284252); settings: primary human keratinocytes with fibroblasts
How it was run: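 PAI-1 levels quantified by ELISA after 24 h compound exposure of primary human skin keratinocytes co-cultured with fibroblasts. Activity is the gain relative to DMSO; cytotoxicity tracked in parallel cultures via SRB staining.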

[8] = read-out: Interleukin-8 (IL8), CXCL8 (gene 3576); experiment: BSK_KF3CT_IL8: BioMAP Diversity Plus: KF3CT Assay for Interleukin-8 (IL8) Biomarker Activity (AID 2284254); settings: primary human keratinocytes with fibroblasts
How it was run: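 Human primary keratinocyte plus foreskin fibroblast co-culture dosed with test chemicals; IL-8 measured by ELISA 24 h after dosing. Activity fitted in the positive direction relative to DMSO negative control.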

Compound: BrCCBr
- outcome [1]: inactive
- outcome [2]: inactive
- outcome (Decorin, DCN (gene 1634)): inactive
- outcome [3]: inactive
- outcome [4]: inactive
- outcome [5]: inactive

Compound: Nc1ncc([N+](=O)[O-])s1
- outcome [1]: inactive
- outcome [2]: inactive
- outcome (Decorin, DCN (gene 1634)): inactive
- outcome [3]: inactive
- outcome [4]: inactive
- outcome [5]: inactive

Compound: COP(=S)(OC)Oc1ccc(S(=O)(=O)N(C)C)cc1
- outcome [1]: inactive
- outcome [2]: inactive
- outcome (Decorin, DCN (gene 1634)): inactive
- outcome [3]: inactive
- outcome [4]: inactive
- outcome [5]: inactive

Compound: Nc1ccc(-c2ccc(N)c(Cl)c2)cc1Cl
- outcome [1]: inactive
- AC50 [2]: 2.04 µM (active)
- outcome (Decorin, DCN (gene 1634)): inactive
- AC50 [3]: 24.9 µM (active)
- AC50 [4]: 7.38 µM (active)
- outcome [5]: inactive

Compound: Oc1c(I)cc(I)cc1I
- outcome [1]: inactive
- AC50 [2]: 3.55 µM (active)
- outcome (Decorin, DCN (gene 1634)): inactive
- AC50 [3]: 18.2 µM (active)
- AC50 [4]: 5.11 µM (active)
- outcome [5]: inactive

Compound: O=S(=O)(c1ccc(Cl)cc1)c1ccc(Cl)cc1
- outcome [1]: inactive
- outcome [2]: inactive
- outcome (Decorin, DCN (gene 1634)): inactive
- outcome [3]: inactive
- outcome [4]: inactive
- outcome [5]: inactive

Compound: CC1(C)Cc2cccc(O)c2O1
- outcome [1]: inactive
- outcome [2]: inactive
- outcome (Decorin, DCN (gene 1634)): inactive
- outcome [3]: inactive
- outcome [4]: inactive
- outcome [5]: inactive

Compound: NC(=S)Nc1ccccc1
- outcome [1]: inactive
- outcome [2]: inactive
- outcome (Decorin, DCN (gene 1634)): inactive
- outcome [3]: inactive
- outcome [4]: inactive
- outcome [5]: inactive

Compound: CC(=O)OC(c1ccccc1)C(Cl)(Cl)Cl (stereo not drawn)
- outcome [6]: inactive
- outcome [7]: inactive
- outcome [8]: inactive

Compound: COc1cc(OC)nc(NC(=O)NS(=O)(=O)c2ncccc2C(=O)N(C)C)n1
- outcome [1]: inactive
- outcome [2]: inactive
- outcome (Decorin, DCN (gene 1634)): inactive
- outcome [3]: inactive
- outcome [4]: inactive
- outcome [5]: inactive

Compound: C(=NC1CCCCC1)=NC1CCCCC1
- AC50 [1]: 7.53 µM (active)
- AC50 [2]: 33.1 µM (active)
- outcome (Decorin, DCN (gene 1634)): inactive
- AC50 [3]: 7.2 µM (active)
- AC50 [4]: 4.75 µM (active)
- AC50 [5]: 6.97 µM (active)
